Measurements as given in PubChem BioAssay AID1159580 (chemical genetic matrix, 2015).
Values joined by “and” are separate entries in the source; they are usually repeats but may differ in a detail not shown here. Equal entries are not always repeated. About 2,000 (36%) of roughly 5,500 compounds were called active. Roughly 18% stayed inconclusive and do not appear here. Cut-off read from the data, not from the text of the source: active = normalized growth mostly below about 0.91 (no sharp cut-off); inconclusive = no clear call, values can overlap the other calls; inactive = mostly above about 0.92. Some of the results follow.

Assay: chemical genetic growth profiling, strain panel (AID 1159580);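 note: tested at 20 µM; growth read once vehicle control cultures reached saturation at 30 °C; 1 = growth at the plate median or of vehicle wells; lower values mean less growth of the strain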
Settings: S. cerevisiae deletion strains, growth OD

Measured: normalized growth

NC(Cc1ccc(Cl)cc1)C(=O)O (stereo not drawn)
inactive: locus YAL013W, strain DEP1, active compounds read low 1 | locus YAL021C, strain ccr4, active compounds read low 0.989 | locus YAL026C, strain drs2, active compounds read low 1.01 | locus YAL030W, strain snc1, active compounds read low 0.993 | locus YAL040C, strain CLN3, active compounds read low 1 | locus YBL061C, strain skt5, active compounds read low 0.999 | locus YBR009C, strain hhf1, active compounds read low 0.993 | locus YBR021W, strain FUR4, active compounds read low 1.01 | locus YBR023C, strain chs3, active compounds read low 0.991 | locus YBR171W, strain sec66, active compounds read low 1.01 | locus YBR229C, strain ROT2, active compounds read low 0.96 | locus YBR231C, strain swc5, active compounds read low 0.997 | locus YBR279W, strain paf1, active compounds read low 0.988 | locus YCL011C, strain gbp2, active compounds read low 1 | locus YCL016C, strain dcc1, active compounds read low 0.989 | locus YCL029C, strain bik1, active compounds read low 0.994 | locus YCL061C, strain MRC1, active compounds read low 1.01 | locus YCL069W, strain vba3, active compounds read low 1 | locus YCR088W, strain abp1, active compounds read low 0.999 | locus YDL005C, strain med2, active compounds read low 0.989 | locus YDL035C, strain GPR1, active compounds read low 0.999 | locus YDL040C, strain nat1, active compounds read low 0.996 | locus YDL074C, strain BRE1, active compounds read low 0.997 | locus YDL101C, strain DUN1, active compounds read low 0.983 | locus YDL134C, strain PPH21, active compounds read low 0.952 | locus YDL185W, strain tfp1, active compounds read low 0.986 | locus YDL192W, strain arf1, active compounds read low 1 | locus YDR001C, strain nth1, active compounds read low 1.01 | locus YDR069C, strain doa4, active compounds read low 0.988 | locus YDR101C, strain arx1, active compounds read low 1.01 | locus YDR137W, strain rgp1, active compounds read low 0.998 | locus YDR150W, strain NUM1, active compounds read low 0.974 | locus YDR159W, strain sac3, active compounds read low 0.976 | locus YDR162C, strain NBP2, active compounds read low 1.01 | locus YDR195W, strain ref2 0.971 | locus YDR297W, strain sur2, active compounds read low 0.992 | locus YDR318W, strain mcm21, active compounds read low 0.987 | locus YDR334W, strain swr1, active compounds read low 1.02 | locus YDR335W, strain msn5, active compounds read low 1 | locus YDR388W, active compounds read low 0.996 | locus YDR392W, strain spt3, active compounds read low 0.936 | locus YDR502C, strain sam2, active compounds read low 1 | locus YEL003W, strain gim4, active compounds read low 1 | locus YEL037C, strain rad23, active compounds read low 1.02 | locus YEL061C, strain CIN8 (second series), active compounds read low 1.01 | locus YEL061C, strain CIN8, active compounds read low 0.99 | locus YER015W, strain faa2, active compounds read low 1 | locus YER016W, strain bim1, active compounds read low 0.992 | locus YER110C, active compounds read low 0.982 | locus YER111C, strain swi4, active compounds read low 1.01 | locus YER155C, strain BEM2 (second series), active compounds read low 0.975 | locus YER155C, strain BEM2, active compounds read low 1.01 | locus YER167W, strain BCK2, active compounds read low 0.999 | locus YFR010W, strain ubp6, active compounds read low 1.03 | locus YGL078C, strain dbp3, active compounds read low 0.988 | locus YGL086W, strain mad1, active compounds read low 1.01 | locus YGL167C, strain pmr1, active compounds read low 0.997 | locus YGL173C, strain kem1, active compounds read low 1 | locus YGL227W, strain vid30, active compounds read low 0.999 | locus YGL240W, strain doc1, active compounds read low 0.972 | locus YGL248W, strain PDE1, active compounds read low 0.987 | locus YGL253W, strain hxk2, active compounds read low 1.01 | locus YGR078C, strain PAC10, active compounds read low 0.991 and 1 | locus YGR135W, strain pre9, active compounds read low 1 | locus YGR229C, strain SMI1, active compounds read low 0.993 | locus YGR252W, strain gcn5, active compounds read low 0.989 | locus YHR013C, strain ard1, active compounds read low 0.994 | locus YHR027C, strain rpn1, active compounds read low 0.992 | locus YHR030C, strain SLT2, active compounds read low 0.986 and 0.959 | locus YHR079C, strain IRE1 (second series), active compounds read low 0.991 | locus YHR079C, strain IRE1, active compounds read low 0.986 | locus YHR094C, strain hxt1, active compounds read low 0.994 | locus YHR129C, strain ARP1, active compounds read low 0.985 | locus YHR142W, strain chs7, active compounds read low 1.03 | locus YHR200W, strain rpn10, active compounds read low 1 | locus YIL066C, strain RNR3, active compounds read low 0.982 | locus YIL073C, strain SPO22, active compounds read low 1.02 | locus YIL125W, strain kgd1, active compounds read low 0.998 | locus YIR030C, strain dcg1, active compounds read low 1 | locus YJL092W, strain hpr5, active compounds read low 1.01 | locus YJL095W, strain BCK1 (second series), active compounds read low 0.99 | locus YJL095W, strain BCK1, active compounds read low 1.02 and 0.993 | locus YJL115W, strain asf1, active compounds read low 0.994 | locus YJL129C, strain trk1, active compounds read low 1.02 | locus YJL134W, strain LCB3, active compounds read low 0.99 | locus YJL154C, strain vps35, active compounds read low 1.01 | locus YJL164C, strain tpk1, active compounds read low 0.992 | locus YJL166W, strain qcr8, active compounds read low 0.991 | locus YJL168C, strain set2, active compounds read low 0.994 | locus YJL187C, strain SWE1 (second series), active compounds read low 0.975 | locus YJL187C, strain SWE1, active compounds read low 0.993 | locus YJR043C, strain POL32, active compounds read low 1.01 | locus YJR066W, strain TOR1, active compounds read low 0.902
